Source: PubChem BioAssay (NCATS)
Records with an inconclusive call do not appear. Calls of active or inactive are those of the source. Unless noted, the call rests on the fitted dose curve; in most records, active means well fitted curve in the direction sought with a large enough effect; inconclusive means small, poorly fitted or top-dose-only effect, or another doubt; inactive means no such curve, though single readings can be large; an effect the other way counts as inactive or inconclusive.

Legend:
[1] = target: Cytochrome P450 3A4 (Homo sapiens) (UniProt P08684); experiment: qHTS Assay for Inhibitors and Substrates of Cytochrome P450 3A4 (AID 884); further: potency means the concentration at half of the fitted maximal effect; nearly all actives have a fitted effect of over 50% in size
Outline: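 20 nM human CYP3A4 with 25 uM Luciferin-PPXE (at KM) in 200 mM KPO4, preincubated 10 min with compound; NADPH regeneration started a 60 min RT reaction. Luciferin detected by luminescence, normalized to 57 uM ketoconazole as full inhibition.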

[2] = target: Cytochrome P450 3A4 (Homo sapiens) (UniProt P08684); experiment: qHTS Assay for Activators of Cytochrome P450 3A4 (AID 885); further: nearly all actives have a fitted effect of over 65% in size
Outline: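 Human CYP3A4 (20 nM) with Luciferin-PPXE at 25 uM (its KM) in 200 mM KPO4; 10 min compound preincubation, then NADPH regeneration and 60 min reaction at RT. Luciferin read by luminescence; normalized to 57 uM ketoconazole full inhibition.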

[3] = Confirmation and Secondary Assay for Modulators of Hemoglobin Beta Chain Splicing at IVS2 654 locus (AID 910);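 further: HeLa cells stably carrying EGFP split by mutant beta-globin IVS2-654 intron; % of control where 0% means no effect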
Outline: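 HeLa cells stably expressing EGFP interrupted by β-globin IVS2-654 intron, seeded overnight in Opti-MEM/2% FCS, then treated 2 days at 37 °C. Restored splicing read as total peak GFP intensity per well by laser scanning cytometry (488 nm excitation, 500–520 nm emission); 500 nM antisense PNA as control.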

[4] = target: Ubiquitin carboxyl-terminal hydrolase 1 (Homo sapiens) (UniProt O94782); experiment: Inhibitors of USP1/UAF1: Pilot qHTS (AID 504865); further: potency means the concentration at half of the fitted maximal effect; nearly all actives have a fitted effect of over 35% in size
Outline: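 USP1/UAF1 complex at 1 nM preincubated 15 min at room temperature with compound, then Ub-Rho substrate added at 150 nM final. Fluorescence (480/540 nm) read kinetically in 50 mM HEPES pH 7.8, 0.5 mM EDTA, 1 mM TCEP, 0.1 mg/ml BSA, 0.01% Tween-20.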

[5] = target: Furin (Homo sapiens) (UniProt P09958); experiment: Furin counterscreen qHTS for Zika virus inhibitors (AID 1347149); further: nearly all actives have a fitted effect of over 70% in size; further: potency means the concentration at half of the fitted maximal effect;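 on activity change, negative = inhibition: purified recombinant full-length human furin enzyme at 5 nM; fluorescence gain from furin cutting a BOC-RVRR-AMC peptide substrate over 15 min; top concentration of the series differs between compounds; plate controls were no-inhibitor control for no effect and no-enzyme control for full effect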
Outline: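 Fluorogenic cleavage of BOC-RVRR-AMC (2 microM final, Km ~15 µM) was monitored (ex 340, em 450 nm) at 37C after 15 min RT preincubation of 5 nM furin with compounds in HEPES pH 7.0 buffer with CaCl2 and Triton X-100. Percent inhibition was fitted to a 4-parameter Hill curve.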

[6] = Confirmatory screen GU Rhodamine qHTS for Zika virus inhibitors qHTS (AID 1347157); further: nearly all actives have a fitted effect of over 70% in size; further: potency means the concentration at half of the fitted maximal effect;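 on activity change, negative = inhibition: plate controls were no-inhibitor wells for no effect and no-enzyme wells for full effect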
Outline: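 Compounds, tested up to 114 microM, were incubated for 15 minutes with 25 nM unlinked NS2B-NS3 protease at pH 8.0. Cleavage of 1.5 microM Rhodamine110 substrate was then followed by fluorescence for 15 minutes.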

[7] = Confirmatory screen NINDS Rhodamine qHTS for Zika virus inhibitors (AID 1347161); further: nearly all actives have a fitted effect of over 60% in size; further: potency means the concentration at half of the fitted maximal effect;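 on activity change, negative = inhibition: purified Zika NS2B-NS3 protease with linked NS2B cofactor domain and Rhodamine110 peptide substrate; plate controls were no-inhibitor control for no effect and no-enzyme control for full effect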
Outline: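 Rhodamine110-peptide cleavage (1.5 µM substrate) by 25 nM linked NS2B-NS3 enzyme at pH 8.0 (Tris, Tween 20), after 15 min RT preincubation with compounds; 15-min fluorescence change normalized to controls and Hill-fitted.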

[8] = system: Zika virus NS2B-NS3 protease (linked); experiment: 384 well plate NINDS AMC confirmatory qHTS for Zika virus inhibitors (AID 1347163); further: nearly all actives have a fitted effect of over 50% in size; further: potency means the concentration at half of the fitted maximal effect;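 on activity change, negative = inhibition: linked protease at 5 30 or 60 nM final depending on run; fluorescence of AMC released from Ac-VKTGKR-AMC peptide cleaved by the protease; top concentration of the series differs between compounds; 0% = no-inhibitor control and -100% = no-enzyme control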
Outline: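 Linked NS2B-NS3 protease (final 5 nM, 30 nM or 60 nM) was preincubated with compounds (final up to 1 mM) for ~15 minutes. Ac-VKTGKR-AMC substrate (final 30 microM) then reacted for 25 minutes at room temperature in the dark. Fluorescence (ex 355/em 460 nm) was normalized to no-enzyme and no-inhibitor controls.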

[9] = system: Zika virus NS2B-NS3 protease (linked construct); experiment: 384 well plate NINDS Rhodamine confirmatory qHTS for Zika virus inhibitors (AID 1347164);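 further: fluorescence from protease cleavage of Ac-LKRR-rhodamine 110 substrate; nearly all actives have a fitted effect of over 65% in size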; further: potency means the concentration at half of the fitted maximal effect;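 on activity change, negative = inhibition: top concentration of the series differs between compounds; plate controls were no-inhibitor control for no effect and no-enzyme control for full effect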
Outline: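 Linked NS2B-NS3 protease (final 5, 30 or 60 nM) preincubated ~15 minutes with compounds, then 10 microM Ac-LKRR-Rhodamine 110 added. Fluorescence (485/538 nm) read after 25 minutes at room temperature, normalized to no-enzyme and no-inhibitor controls.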

[10] = Tertiary RLuc qRT-PCR qHTS assay for Zika virus inhibitors (AID 1347169); further: top concentration of the series differs between compounds; on the % scale 0 is the no-effect control and ±100 the full control effect; nearly all actives have a fitted effect of over 55% in size
Outline: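 Vero cells (1,000/well) infected with recombinant ZIKV-RLuc (Cambodian) at MOI 1-2 after compound addition, 48-72 hrs at 37 degrees C. Live-cell Renilla luciferase substrate added; luminescence read after 1-1.5 hrs.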

[11] = ZIKV-mCherry secondary qHTS for Zika virus inhibitors (AID 1347158); further: top concentration of the series differs between compounds
Outline: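 Vero cells (5,000/well) were given compound, then infected with ZIKV-mCherry at MOI 1 for 48–72 h at 37 °C. After PFA fixation and Hoechst staining, imaging gave percent mCherry-positive cells. The positivity threshold was RFU above 450, 3 SD over negative controls.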

[12] = Confirmation and Secondary Assay for Modulators of Hemoglobin Beta Chain Splicing at IVS2 705 locus (AID 930);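 further: HeLa cells stably expressing the EGFP-705 splicing reporter; % of control where 0% means no effect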
Outline: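 HeLa cells stably carrying EGFP interrupted by mutant beta-globin IVS2-705 intron (CMV-driven) were seeded at 500 cells/well, treated next day with compound for 2 days at 37C; corrected splicing restores EGFP, read as total peak GFP intensity per well.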

[13] = qHTS Assay for Lipid Storage Modulators (AID 1519; calls by dose curve; on activity change, negative = inhibition: on the % scale 0 is the no-effect control and ±100 the full control effect); details: Drosophila S3 cells, BODIPY lipid droplet/cell ratio, laser cytometry, cells loaded with oleic acid
Outline: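 Cells seeded at 5,000 per well were treated with compounds over a concentration series and loaded with oleic acid (400 uM, as added). Lipid droplet fluorescence (488 nm excitation, 500-530 nm channel) was read by laser-scanning cytometry and normalized to 20 uM Triacsin C.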

[14] = target: Tyrosyl-DNA phosphodiesterase 1 (Homo sapiens) (UniProt Q9NUW8); experiment: Confirmation Assay for Inhibitors of Tyrosyl-DNA Phosphodiesterase (TDP1) (AID 489007); details: recombinant human TDP1 enzymatic activity, dose-response; further: potency means the concentration at half of the fitted maximal effect; nearly all actives have a fitted effect of over 40% in size
Outline: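 Recombinant human Tdp1 (1 nM final), expressed in E. coli, preincubated 15 min with compound. Then 15 nM 5'-biotin/3'-phosphotyrosine-FITC DNA substrate added for 5 min at room temperature. AlphaScreen beads (10 ug/ml) added for 10 min; cleavage gives signal loss.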

Sequence of Cytochrome P450 3A4 (Homo sapiens) (P08684 whole entry, looked up): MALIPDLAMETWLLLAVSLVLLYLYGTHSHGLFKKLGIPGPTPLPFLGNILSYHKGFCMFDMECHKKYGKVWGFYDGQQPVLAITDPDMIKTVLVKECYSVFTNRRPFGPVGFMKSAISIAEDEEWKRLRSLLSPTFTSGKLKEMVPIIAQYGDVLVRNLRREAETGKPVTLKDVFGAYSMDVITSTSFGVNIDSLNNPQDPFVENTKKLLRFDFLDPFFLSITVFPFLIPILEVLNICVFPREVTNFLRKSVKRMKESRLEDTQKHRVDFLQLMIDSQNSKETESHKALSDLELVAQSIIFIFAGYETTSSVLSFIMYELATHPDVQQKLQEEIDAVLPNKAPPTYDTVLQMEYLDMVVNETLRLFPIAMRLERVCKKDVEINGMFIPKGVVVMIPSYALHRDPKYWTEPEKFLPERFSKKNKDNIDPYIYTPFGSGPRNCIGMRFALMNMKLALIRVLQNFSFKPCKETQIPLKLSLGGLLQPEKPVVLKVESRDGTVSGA
Sequence of Furin (Homo sapiens) (P09958 whole entry, looked up): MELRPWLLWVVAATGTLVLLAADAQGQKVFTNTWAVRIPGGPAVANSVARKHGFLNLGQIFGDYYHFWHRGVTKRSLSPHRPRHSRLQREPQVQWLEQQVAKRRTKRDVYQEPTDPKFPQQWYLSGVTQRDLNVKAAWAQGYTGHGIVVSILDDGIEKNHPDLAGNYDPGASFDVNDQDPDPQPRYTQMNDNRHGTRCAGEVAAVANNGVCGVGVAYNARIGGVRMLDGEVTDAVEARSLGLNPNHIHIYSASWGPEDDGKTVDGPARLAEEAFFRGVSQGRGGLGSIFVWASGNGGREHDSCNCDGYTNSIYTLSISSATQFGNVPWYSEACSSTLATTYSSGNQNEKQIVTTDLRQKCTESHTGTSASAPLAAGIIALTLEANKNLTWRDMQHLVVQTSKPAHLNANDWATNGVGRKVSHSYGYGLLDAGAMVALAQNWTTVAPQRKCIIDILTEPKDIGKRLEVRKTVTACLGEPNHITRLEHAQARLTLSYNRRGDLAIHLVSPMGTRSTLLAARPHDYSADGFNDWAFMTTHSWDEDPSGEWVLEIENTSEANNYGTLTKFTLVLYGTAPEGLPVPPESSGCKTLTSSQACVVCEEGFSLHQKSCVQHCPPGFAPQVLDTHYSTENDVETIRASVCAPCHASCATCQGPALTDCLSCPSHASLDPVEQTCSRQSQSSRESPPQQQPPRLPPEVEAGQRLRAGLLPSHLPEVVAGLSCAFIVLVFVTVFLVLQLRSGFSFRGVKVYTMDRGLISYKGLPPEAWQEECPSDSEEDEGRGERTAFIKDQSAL
Sequence of Tyrosyl-DNA phosphodiesterase 1 (Homo sapiens) (Q9NUW8 whole entry, looked up): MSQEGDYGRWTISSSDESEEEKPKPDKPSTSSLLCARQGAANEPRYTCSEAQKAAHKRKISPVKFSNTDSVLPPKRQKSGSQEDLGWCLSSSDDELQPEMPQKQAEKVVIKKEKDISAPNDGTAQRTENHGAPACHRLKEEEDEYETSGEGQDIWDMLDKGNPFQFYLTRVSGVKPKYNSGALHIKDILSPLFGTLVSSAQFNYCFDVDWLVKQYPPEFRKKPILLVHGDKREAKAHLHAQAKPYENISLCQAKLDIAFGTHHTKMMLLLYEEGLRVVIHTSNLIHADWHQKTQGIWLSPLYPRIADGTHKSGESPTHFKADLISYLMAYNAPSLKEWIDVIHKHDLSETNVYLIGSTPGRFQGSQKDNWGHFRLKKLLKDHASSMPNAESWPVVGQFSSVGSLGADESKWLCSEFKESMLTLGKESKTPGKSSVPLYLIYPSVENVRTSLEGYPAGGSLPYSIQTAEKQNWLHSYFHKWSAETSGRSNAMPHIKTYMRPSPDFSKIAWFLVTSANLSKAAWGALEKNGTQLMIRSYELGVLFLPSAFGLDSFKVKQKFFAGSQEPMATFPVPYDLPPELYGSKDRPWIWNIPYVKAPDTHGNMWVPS
Sequence of Ubiquitin carboxyl-terminal hydrolase 1 (Homo sapiens) (O94782 whole entry, looked up): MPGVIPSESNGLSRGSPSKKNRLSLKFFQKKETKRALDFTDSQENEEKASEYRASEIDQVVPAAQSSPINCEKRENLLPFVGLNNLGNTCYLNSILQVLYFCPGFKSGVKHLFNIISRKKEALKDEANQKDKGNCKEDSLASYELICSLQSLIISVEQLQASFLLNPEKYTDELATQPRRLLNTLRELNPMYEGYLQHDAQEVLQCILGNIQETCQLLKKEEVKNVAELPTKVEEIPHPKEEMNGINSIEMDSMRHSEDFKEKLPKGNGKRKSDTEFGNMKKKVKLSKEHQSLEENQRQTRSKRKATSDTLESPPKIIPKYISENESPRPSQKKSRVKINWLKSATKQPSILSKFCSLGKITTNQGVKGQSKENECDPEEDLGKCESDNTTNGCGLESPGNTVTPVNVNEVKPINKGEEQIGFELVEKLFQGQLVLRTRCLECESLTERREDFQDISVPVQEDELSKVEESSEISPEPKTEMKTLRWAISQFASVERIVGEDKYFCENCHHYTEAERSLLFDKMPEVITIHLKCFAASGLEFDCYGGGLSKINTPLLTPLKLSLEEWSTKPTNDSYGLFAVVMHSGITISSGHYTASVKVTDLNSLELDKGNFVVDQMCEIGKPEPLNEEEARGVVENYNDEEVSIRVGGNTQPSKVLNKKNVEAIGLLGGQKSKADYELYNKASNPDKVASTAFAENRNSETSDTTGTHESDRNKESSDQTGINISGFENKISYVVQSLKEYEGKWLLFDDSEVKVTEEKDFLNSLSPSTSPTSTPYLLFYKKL

Structure (SMILES): O=c1cc(-c2cc(O)c(O)c(O)c2)oc2cc(O)cc(O)c12
- Potency [1]: 20 µM (active)
- Potency [2]: inactive
- outcome [3]: inactive
- Potency [4]: 35.5 µM (active)
- Potency [5]: inactive
- Potency [6]: 44.7 µM (active)
- Potency [7]: 31.6 µM (active)
- Potency [8]: 63.1 µM (active)
- Potency [9]: inactive
- Potency [10]: inactive

Structure (SMILES): CCCc1nn2c(=O)cc(COC(=O)c3ccccc3NC(=O)c3ccc(Cl)cc3)nc2s1
- Potency [5]: 41.8 µM (active)
- Potency [6]: inactive
- Potency [7]: inactive

Structure (SMILES): Cc1oc2c(cc(NS(=O)(=O)c3ccc(Br)cc3)c3ccccc32)c1C(=O)OCc1ccccc1
- Potency [5]: inactive
- Potency [6]: 31.6 µM (active)
- Potency [11]: inactive
- Potency [7]: 39.8 µM (active)
- Potency [9]: 63.1 µM (active)

Structure (SMILES): Cc1cc(NC(=O)c2ccc(Cl)c(Cl)c2)ccc1-c1cc2ccccc2oc1=O
- Potency [5]: 66.3 µM (active)
- Potency [6]: 44.7 µM (active)
- Potency [7]: 31.6 µM (active)
- Potency [8]: inactive
- Potency [10]: inactive

Structure (SMILES): CC(C)(C)c1ccc(S(=O)(=O)Nc2ccc(O)c(Sc3nc4ccccc4s3)c2)cc1
- Potency [5]: inactive
- Potency [6]: 35.5 µM (active)
- Potency [7]: 28.2 µM (active)
- Potency [9]: 100 µM (active)

Structure (SMILES): O=c1c(-c2cc(O)c(O)c(O)c2)coc2cc(O)c(O)c(O)c12
- Potency [2]: inactive
- outcome [3]: inactive
- outcome [12]: inactive
- activity change, negative = inhibition ([13]; at 57.5 µM (top of the series)): 15.6% (inactive)
- max response ([13]; measured here: cell count channel max response): 7.38%
- max response ([13]; measured here: lipid channel max response): 21.8%
- Potency [14]: 0.282 µM (active)
- Potency [5]: inactive
- Potency [6]: 22.4 µM (active)
- Potency [7]: 12.6 µM (active)
- Potency [8]: 316 µM (active)
- Potency [9]: 126 µM (active)
